± gives the standard deviation. Over roughly 3,700 sequences, “pre-steady-state target cleavage rate” has its median near 0.02; the highest 2% begin near 0.23. Many of the other results were omitted from the sample, so the highest values are more common in it than they were.

This assay concerns MILI (PIWIL2) piRISC loaded with Kctd7 piRNA (26 nt). Kind of assay: pre-steady-state target cleavage rate (min^-1); MIWI and MILI are mouse PIWI proteins and EfPiwi is from a freshwater sponge; tags in brackets are library labels; higher = faster piRNA-guided slicing of the target. The conditions noted are these: guide: Kctd7 piRNA 5'p-UGUUAAUCUCUCAGAGAAGGUGACAG; auxiliary factor: 500 nM mouse GTSF1. As for the experimental part:
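Cleave-'n-Seq: a library of target RNAs (target site embedded in constant flanks, ACAGCATTCCGCGTTAGTGATATCCG... 5' flank; DNA-blocked outside the site) at 0.1 nM was incubated with 1 nM active mouse MILI or MIWI piRISC (synthetic 5'-monophosphorylated piRNA guide) with or without 500 nM mouse GTSF1 at 33 °C for 1 min to 16 h. Uncleaved targets were sequenced and normalised to non-target controls, and the pooled three trials were fitted to a burst-and-steady-state model to give the pre-steady-state cleavage rate (min^-1; k3 is constrained to at most 1e-4). Sequence is the target site only; target names encode pairing extent (gX:gY) and contiguous / 1-mismatch / 2-mismatch / bulge geometry. Fits with R² ≤ 0 are excluded.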
Turning to UAGUGAGUCACCUUCUCUGAGAGAUUGACA, the “pre-steady-state target cleavage rate” value is 0.208 ± 0.042.

With UAGUGACAGUCAUUCUCUGAGAGAUUAACA, the “pre-steady-state target cleavage rate” value worked out at 0.00865 ± 0.0029.

Turning to UAGUCUGUCACCUUCUGCUGAGAGAUUAACA, the “pre-steady-state target cleavage rate” value came out at 0.0816 ± 0.013.

With UAGUCUCUCACCUUCUCUGAGAGAUAAACA, the “pre-steady-state target cleavage rate” value is 0.0206 ± 0.0076.

For the sequence UAGUGAGUCACCUUCCUCUGAGAGAUUAACA, the “pre-steady-state target cleavage rate” value stood at 0.148 ± 0.019.

Take UAGUCUUGUCACCUUCUCUGAGAGAUUAACA: the “pre-steady-state target cleavage rate” value was found to be 0.341 ± 0.058.

With UAGUGUGUCACCUUCUCUGAGAAAUUAACA, the “pre-steady-state target cleavage rate” value came to 0.112 ± 0.019.

In the case of UAGUGAGUCACCUUCUGCUGAGAGAUUAACA, the “pre-steady-state target cleavage rate” value came to 0.264 ± 0.058.

On to UAGUGAGUCACCUUCUCUGAGAGUAUUAACA, for which the “pre-steady-state target cleavage rate” value was determined as 0.158 ± 0.019.

For UAGUGAGUCACCUUCUCAGAGAGAUUUACA, the “pre-steady-state target cleavage rate” value came to 0.0954 ± 0.024.

As to UAGUGAGUCACCUGCUCUGAGAGAUUAACA, the “pre-steady-state target cleavage rate” value was 0.169 ± 0.018.

In the case of UAGUCUGUCACCUUCUCUGAGAGAUCUAACA, the “pre-steady-state target cleavage rate” value came to 0.258 ± 0.054.

In the case of UAGUGAGUCACCUUCUCUGAGAGUUAAACA, the “pre-steady-state target cleavage rate” value was 0.297 ± 0.086.

As for UAGUCAUGUCACCUUCUCUGAGAGAUUAACA, the “pre-steady-state target cleavage rate” value was determined as 0.238 ± 0.023.

With UAGUGACACACCUUCUCUGAUGAGAUUAACA, the “pre-steady-state target cleavage rate” value is 0.00949 ± 0.0043.

In the case of UAGUGACUGUCCUUCUCUGAGAGAUUAACA, the “pre-steady-state target cleavage rate” value turned out to be 0.2 ± 0.016.

For the sequence UAGUGAGUCACCUUCUCUGAGAGAUUAAUA, the “pre-steady-state target cleavage rate” value came out at 0.217 ± 0.03.

As for UAGUGAGUCAGCUACUCUGAGAGAUUAACA, the “pre-steady-state target cleavage rate” value stood at 0.135 ± 0.01.

In the case of UAGUGACAGACCUUCUCUGAGAGAUUCAACA, the “pre-steady-state target cleavage rate” value amounted to 0.177 ± 0.04.

As to UAGUGAGUCACCUUCUCUGAGAGAGUUAACA, the “pre-steady-state target cleavage rate” value worked out at 0.257 ± 0.044.

On to UAGUGAGUCACCUUCUCUGAGAGAUUUAACA, for which the “pre-steady-state target cleavage rate” value is 0.225 ± 0.04.

In the case of UAGUGAGUCACCUUCUCUGAGAGAAUUACA, the “pre-steady-state target cleavage rate” value came out at 0.105 ± 0.048.

Take UAGUGUGUCACCUUCUCUGAGAGAUUCACA: the “pre-steady-state target cleavage rate” value turned out to be 0.239 ± 0.049.

Consider UAGUGUGUCACCUUCUCGAGAGAUUAACA, for which the “pre-steady-state target cleavage rate” value turned out to be 0.0644 ± 0.013.

With UAGUCAGUCACCUUCUCUGAGAGAUUAACA, the “pre-steady-state target cleavage rate” value came to 0.249 ± 0.016.

On to UAGUGACAGACCUUCUCUGAGAGAUUAGCA, for which the “pre-steady-state target cleavage rate” value was determined as 0.0252 ± 0.013.

As for UAGUGACUCACCUUCUCUGAGAGAUUAAAA, the “pre-steady-state target cleavage rate” value amounted to 0.0677 ± 0.02.

UAGUGUGUCACCUUCCCUGAGAGAUUAACA: the “pre-steady-state target cleavage rate” value was 0.301 ± 0.056.

For the sequence UAGUCUGUCUCCUUCUCUGAGAGAUUAUGA, the “pre-steady-state target cleavage rate” value was 0.0111 ± 0.0041.

Consider UAGUCUGUCUCCUACUCUGAGAGAUUAACA, for which the “pre-steady-state target cleavage rate” value came to 0.157 ± 0.0082.

UAGUGAGUCACCUUCUCUGAGAGAUUACCA: the “pre-steady-state target cleavage rate” value came to 0.251 ± 0.05.

On to UAGUGACAGACGCUUCUCUGAGAGAUUAACA, for which the “pre-steady-state target cleavage rate” value is 0.0399 ± 0.0079.

Turning to UAGUGAGUCACCUUCUCUGAGAUAUUAACA, the “pre-steady-state target cleavage rate” value came out at 0.115 ± 0.017.

In the case of UAGUGAGUCACCUUCUCUGAGAGAAUUAACA, the “pre-steady-state target cleavage rate” value was determined as 0.318 ± 0.059.

On to UAGUGAGUGACCUUCUCUGAGAGAUUAUGA, for which the “pre-steady-state target cleavage rate” value was found to be 0.0378 ± 0.011.

As to UAGUGACACAGGUUCUCUGAGAGAUUAAGA, the “pre-steady-state target cleavage rate” value is 0.00675 ± 0.0025.

As to UAGUGACAGUCCUUCUCUGAGUCAUUAAGA, the “pre-steady-state target cleavage rate” value is less than 0.0001.

As for UAGUCUGUCACCAACUCUGAGAGAUUAAGA, the “pre-steady-state target cleavage rate” value amounted to 0.047 ± 0.0083.

With UAGUGACACACCUUCUCUGAGAGAUAUUCA, the “pre-steady-state target cleavage rate” value was 0.0197 ± 0.0083.

Regarding UAGUCUGUCACCUUCUCUGAGAGAUUAAA, the “pre-steady-state target cleavage rate” value was found to be 0.13 ± 0.026.

With UAGUGAGUGACCUUCUCUGAGAGAUAAACA, the “pre-steady-state target cleavage rate” value was 0.0814 ± 0.021.

For UAGUGACUCACCUUCUGUGAGAGAUUUUGA, the “pre-steady-state target cleavage rate” value was 0.00903 ± 0.0039.

Regarding UAGUGUGUCACCUUCUCGGAGAGAUUAACA, the “pre-steady-state target cleavage rate” value turned out to be 0.153 ± 0.017.

For the sequence UAGUCUGUCACCUUCUCUGAGAGUUAACA, the “pre-steady-state target cleavage rate” value amounted to 0.278 ± 0.082.

For UAGUCUGUCACCUGCUCUGAGAGAUUAACA, the “pre-steady-state target cleavage rate” value was found to be 0.175 ± 0.011.

With UAGUCUGUCACCUUCUCUGUGAGUUUAACA, the “pre-steady-state target cleavage rate” value was found to be 0.0314 ± 0.0059.

In the case of UAGUGAGUCACCUUCCCUGAGAGAUUAACA, the “pre-steady-state target cleavage rate” value was 0.394 ± 0.074.

As to “UAGUGUGUCACCUUCUCUGAGAGAUUAACU [g2:g25:cont:t1U]”, the “pre-steady-state target cleavage rate” value stood at 0.187 ± 0.015.

For the sequence UAGUGAGUCACCUUCUCUGAGAGAGUAACA, the “pre-steady-state target cleavage rate” value came out at 0.239 ± 0.063.

On to UAGUGUGUCACCUUCUCUGAGAGUUUAUGA, for which the “pre-steady-state target cleavage rate” value is 0.0769 ± 0.038.

With UAGUGACUCACCUUCUCUGAGAGAUGUAACA, the “pre-steady-state target cleavage rate” value came out at 0.172 ± 0.028.

For the sequence UAGUGACACACCUUCUCUGAGAGAUUUUCA, the “pre-steady-state target cleavage rate” value stood at 0.064 ± 0.02.

For the sequence UAGUGUGUCACCUUCUCUGAGAGAUAUUCA, the “pre-steady-state target cleavage rate” value came to 0.143 ± 0.047.

For UAGUGUGCACCUUCUCUGAGAGAUUAACA, the “pre-steady-state target cleavage rate” value came out at 0.196 ± 0.024.

For UAGUGACUCACCUUCUCUGAGAGAUUAUACA, the “pre-steady-state target cleavage rate” value is 0.114 ± 0.021.

For the sequence UAGUGAGUCACCUUCUCCGAGAGAUUAACA, the “pre-steady-state target cleavage rate” value was 0.394 ± 0.084.

For UAGUGACAGUGCUUCUCUGAGACAUAAACA, the “pre-steady-state target cleavage rate” value is less than 0.0001.

On to UAGUGUGUCACCAUCUCUGAGAGAUUUACA, for which the “pre-steady-state target cleavage rate” value was found to be 0.158 ± 0.033.

Consider UAGUGACAGUGGAAGAGUGACAGAUUAACA, for which the “pre-steady-state target cleavage rate” value was less than 0.0001.

In the case of UAGUCUGUCACCUUCAUCUGAGAGAUUAACA, the “pre-steady-state target cleavage rate” value was determined as 0.204 ± 0.052.

Take UAGUGAGUCACCUUCUCUGAGAGUUAACA: the “pre-steady-state target cleavage rate” value amounted to 0.253 ± 0.077.

Turning to UAGUGUGUCACCUUCUCUGAGAGAUUAAGA, the “pre-steady-state target cleavage rate” value worked out at 0.145 ± 0.036.

UAGUGAGUCACCUUCUCUGAGAGAUUAAGA: the “pre-steady-state target cleavage rate” value is 0.219 ± 0.035.

In the case of “UAGUGACAGUCCUUCUCUGAGAGUAAUUGA [g8:g20:cont:t1A]”, the “pre-steady-state target cleavage rate” value is less than 0.0001.

As to UAGUCUGUCACCUUCAGAGAGAGAUUAACA, the “pre-steady-state target cleavage rate” value was determined as 0.0227 ± 0.0099.

As to UAGUGACAGUGCUUCUCUGAGAAAUUAACA, the “pre-steady-state target cleavage rate” value was 0.00916 ± 0.0047.

For UAGUGUGUCACCUUCUCUGUGAGUUUAACA, the “pre-steady-state target cleavage rate” value worked out at 0.0386 ± 0.0085.

Regarding UAGUGACAGUCCUUCUCUAAGAGAUUAACA, the “pre-steady-state target cleavage rate” value was found to be 0.0523 ± 0.012.

Turning to UAGUGAGUCACCUUCUCUGAGAGUUUUACA, the “pre-steady-state target cleavage rate” value was determined as 0.257 ± 0.078.

On to UAGUGACUCACCUUCAGUGAGAGAUUAACA, for which the “pre-steady-state target cleavage rate” value came to 0.0471 ± 0.0078.

UAGUGUGUGCACCUUCUCUGAGAGAUUAACA: the “pre-steady-state target cleavage rate” value came out at 0.195 ± 0.021.

Turning to UAGUGACACACCUUCUCUGAGACAUUAACA, the “pre-steady-state target cleavage rate” value was found to be 0.0514 ± 0.0091.

Take UAGUGAGUCACCUUCUGAGAGAGAUUAACA: the “pre-steady-state target cleavage rate” value was determined as 0.074 ± 0.011.

The record behind these values is the supplement of paper PMC10338343.
